Laboratory results as given in PubChem BioAssay (NCI).
This is part of a sample that, as a whole, favours compounds with a hit. Of some 83,000 tested, about 20% had one in any assay.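 Results are percent growth after 48 hours of single-concentration exposure. 100 means growth as in untreated cells, lower positive values show inhibition; negative values down to -100 show cell death.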 Values without a mark were called inactive. Active and inactive are the calls of the source. Rule for the calls: active = growth percent below 10; inactive = the rest.

Assays:
Assay in all cases: NCI-60 one-dose screen, 48 h (100 = growth as untreated, 0 = no growth, -100 = all killed)
Conditions in all cases: 10 µM unless noted
[1] = test system: SR leukemia
[2] = test system: RPMI-8226 leukemia
[3] = test system: OVCAR-8 ovarian
[4] = test system: OVCAR-5 ovarian
[5] = test system: OVCAR-4 ovarian
[6] = test system: IGROV1 ovarian
[7] = test system: OVCAR-3 ovarian
[8] = test system: HS 578T breast
[9] = test system: NCI/ADR-RES ovarian
[10] = test system: T-47D breast
[11] = test system: BT-549 breast
[12] = test system: MDA-MB-435 melanoma
[13] = test system: SW-620 colon
[14] = test system: MCF7 breast
[15] = test system: HCT-116 colon
[16] = test system: HCC-2998 colon
[17] = test system: KM12 colon
[18] = test system: SK-OV-3 ovarian

CCCCSCC(=O)c1ccccc1
growth [1]: 88.3%
growth [2]: 106%
growth [3]: 94.2%
growth [4]: 95.2%
growth [5]: 100%
growth [6]: 99.3%
growth [7]: 99.3%
growth [8]: 110%
growth [9]: 97.9%
growth [10]: 95.4%
growth [11]: 99.9%
growth [12]: 106%
growth [13]: 105%
growth [14]: 98.2%
growth [15]: 95.2%
growth [16]: 100%
growth [17]: 98.5%

CCNC(=O)Oc1ccc(/C(=C(/C)Cc2ccc(OC)cc2)c2ccc(OCCN3CCCCCC3)cc2)cc1
growth [1]: -51.7% (active)
growth [2]: 20.3%
growth [3]: 75.4%
growth [4]: 94.8%
growth [5]: 87.9%
growth [6]: 78%
growth [7]: 59.5%
growth [8]: 67.2%
growth [9]: 76.7%
growth [10]: 35.9%
growth [11]: 89.1%
growth [12]: 81.6%
growth [13]: 70.7%
growth [14]: 22.2%
growth [15]: 56.3%
growth [16]: 63.3%
growth [17]: 53.9%

COC(=O)C1=C(C)NC(C)=C(C(=O)OCC(C)C)C1c1ccccc1[N+](=O)[O-] (centres undefined)
growth [1]: 20.3%
growth [2]: 53.1%
growth [3]: 61.6%
growth [4]: 98.7%
growth [5]: 51.8%
growth [6]: 56.9%
growth [7]: 56.5%
growth [8]: 112%
growth [9]: 48.8%
growth [10]: 56.1%
growth [11]: 59.5%
growth [12]: 54.8%
growth [13]: 29.4%
growth [14]: 72.7%
growth [15]: 30.1%
growth [16]: 83.5%

COc1ccc2c(c1)c(-c1cc(-c3cn(C)c4ccc(OC)cc34)on1)cn2C
growth [1]: 104%
growth [2]: 84.6%
growth [3]: 97.5%
growth [4]: 78.5%
growth [5]: 112%
growth [18]: 93.3%
growth [8]: 90.3%
growth [9]: 95.4%
growth [10]: 80.9%
growth [11]: 127%
growth [12]: 116%
growth [13]: 91.8%
growth [14]: 89%
growth [15]: 89.1%
growth [16]: 101%
growth [17]: 106%

CCN=C1C=CC(=C(c2ccc(N(C)C)cc2)c2ccc(N(C)C)cc2)c2ccccc21
growth [1]: 3.56% (active)
growth [2]: -22.9% (active)
growth [3]: -8.37% (active)
growth [4]: 4.09% (active)
growth [5]: 16.3%
growth [6]: -7.04% (active)
growth [7]: -60.9% (active)
growth [8]: -29.8% (active)
growth [9]: 12.3%
growth [10]: -22.8% (active)
growth [11]: -35.2% (active)
growth [12]: -35.2% (active)
growth [13]: -9.44% (active)
growth [14]: -9.8% (active)
growth [15]: -51.6% (active)
growth [16]: -40.8% (active)
growth [17]: -86.1% (active)

C=C1C(=O)O[C@H]2[C@H]1CC/C(COC(=O)c1cc3cc(F)ccc3[nH]1)=C\CC[C@@]1(C)O[C@@H]21
growth [1]: -5.71% (active)
growth [2]: -33.3% (active)
growth [3]: -42% (active)
growth [4]: -74.2% (active)
growth [5]: -68.2% (active)
growth [6]: -72.1% (active)
growth [7]: -85.5% (active)
growth [8]: -14.2% (active)
growth [9]: -20.2% (active)
growth [10]: -51.8% (active)
growth [11]: -82.9% (active)
growth [12]: -82% (active)
growth [13]: -69.2% (active)
growth [14]: -61.7% (active)
growth [15]: -87.2% (active)
growth [16]: -83.4% (active)
growth [17]: -48% (active)

CCCCN1C(=O)/C(=c2\sc3n(c2=O)NC2C(N=3)N(CC)C(=O)N2CC)c2ccccc21 (centres undefined)
growth [1]: 24.5%
growth [2]: 60.2%
growth [3]: 36.2%
growth [4]: 48.4%
growth [5]: 50.8%
growth [18]: 77.2%
growth [8]: 40.2%
growth [9]: 20.5%
growth [10]: 18.7%
growth [11]: 73.4%
growth [12]: -41.6% (active)
growth [13]: 36.2%
growth [14]: 25%
growth [15]: 13.1%
growth [16]: 64.1%
growth [17]: 20.3%

NC(=S)N/N=C/c1cn(-c2ccccc2)nc1-c1cc2ccccc2oc1=O
growth [1]: 12.2%
growth [2]: 33.4%
growth [3]: 64.5%
growth [4]: 88.1%
growth [5]: 79.2%
growth [6]: 46.7%
growth [7]: 34.4%
growth [8]: 64.4%
growth [9]: 48.6%
growth [10]: 47.8%
growth [11]: 42.5%
growth [12]: -47.5% (active)
growth [13]: 22.7%
growth [14]: 33.3%
growth [15]: 27.2%
growth [16]: 88.4%
growth [17]: 30.9%

CCCn1c(=S)sc2c1nc(C)n1c(Nc3ccccc3)nnc21
growth [1]: 61.4%
growth [2]: 45.9%
growth [3]: 71.3%
growth [4]: 107%
growth [5]: 42.8%
growth [6]: 80.3%
growth [7]: 61.5%
growth [8]: 97.4%
growth [9]: 85.4%
growth [10]: 15.6%
growth [11]: 76.2%
growth [12]: 63.7%
growth [13]: 104%
growth [15]: 59.1%
growth [16]: 78.3%
growth [17]: 96.5%
